Source: PubChem BioAssay AID652031 (The Scripps Research Institute Molecular Screening Center, 2013)
About 70 (0.4%) of roughly 16,000 compounds were called active. This is one part of a sample in which actives are shown more often than they occur. No stated cut-off is given here; in the data, active means inhibition above about 50%; inactive means the rest.

target: Kappa-type opioid receptor (Homo sapiens) (UniProt P41145); assay: blocks the human kappa opioid receptor, Maybridge compounds (AID 652031); conditions: OPRK1 cells, antagonist mode, fluorescence readout; at 9 µM; stronger effect = higher value
Sequence (P41145 whole entry, looked up): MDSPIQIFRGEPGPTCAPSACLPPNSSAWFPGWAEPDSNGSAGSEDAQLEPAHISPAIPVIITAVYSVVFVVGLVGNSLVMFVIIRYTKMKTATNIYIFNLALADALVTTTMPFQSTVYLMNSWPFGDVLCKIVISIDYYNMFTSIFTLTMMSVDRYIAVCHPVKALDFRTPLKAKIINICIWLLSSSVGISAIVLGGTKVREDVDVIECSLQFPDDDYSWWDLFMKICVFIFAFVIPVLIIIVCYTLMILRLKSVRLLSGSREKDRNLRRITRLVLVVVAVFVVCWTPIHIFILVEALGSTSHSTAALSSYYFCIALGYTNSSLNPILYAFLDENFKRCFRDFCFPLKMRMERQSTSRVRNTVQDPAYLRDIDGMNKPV

inhibition, inactive:
CCOC(=O)CCSc1cc(-n2cccc2)c(Cl)cc1[N+](=O)[O-] -12.9%
CCCN(CCC)S(=O)(=O)c1ccc(C(=O)NNC(=O)c2cc(OC)c(OC)c(OC)c2)cc1 -2.1%
CCOC(=O)c1cc(C)n(-c2cccc([N+](=O)[O-])c2)c1-c1ccccc1 -0.8%
CCOC(=O)Cc1nc(N)ncc1C(=O)OCC 17.3%
COc1cccc2cc(C(=O)O)oc12 19.9%
O=C(OCc1ccco1)c1cnc(Nc2ccc(OC(F)(F)F)cc2)nc1C(F)(F)F 17.4%
Cn1nc(C(C)(C)C)c(NC(=O)c2sccc2Cl)c1C(C)(C)C -1.9%
CCOC(=O)COc1cccc2c(C)cc(=O)oc12 -1.5%
Cc1ccc(C(=O)N2CCN(c3cccc4[nH]ccc34)CC2)cc1 2.5%
CCO/N=C\c1nn(S(C)(=O)=O)cc1Br -12.1%
CCN(CCN1C(=O)CCC1=O)c1cccc(NC(C)=O)c1 -3.7%
COC(=O)c1ccccc1NC(=S)NNC(=O)c1ccc([N+](=O)[O-])cc1 7.8%
N#Cc1ccc(OS(=O)(=O)c2cc(C(F)(F)F)cc(C(F)(F)F)c2)cc1 -5.9%
Cc1oc(-c2ccc(Cl)cc2)cc1C(=O)O/N=C(\N)Cc1nc2cccnc2n1C1CC1 -10.9%
Nc1ccccc1SC(C[N+](=O)[O-])c1ccccc1 (stereo not given) 10.6%
Cc1nnsc1C(=O)NN(C)c1ccc([N+](=O)[O-])cn1 14.8%
O=C(O)c1nccnc1C(=O)NCCSCc1c(F)cccc1Cl 2.6%
O=C(Nc1ccc(OCc2ccccc2)cc1)Nc1ccc2c(c1)C(=O)OC2 -8.9%
Cc1nc(C(F)(F)F)ccc1NC(=O)/C=C\C(=O)O -4.6%
Cc1ccc(S(=O)(=O)NC(=O)NNc2ncnc3scc(-c4ccccc4)c23)cc1 -34.5%
N#Cc1c(-c2ccccc2)c(-c2ccccc2)n[nH]c1=O 20%
Cc1nn(S(=O)(=O)c2ccc(Cl)cc2)cc1-c1ccccc1 0.1%
CCOC(=O)c1nnc2c(Br)c(C)nn2c1C 3.1%
c1ccc(-n2cccc2)c(N2CCCCC2)c1 -9.4%
c1ccc(-c2nsc(N3CCNCC3)n2)cc1 1.1%
O=C1CCC(=O)N(c2ccccc2)N1 14.7%
N#Cc1cn(-c2cccc(C(F)(F)F)c2)c(=O)n(Cc2ccc(Cl)cc2)c1=O -10.4%
CC(C)(C)c1cc(C(=O)/C=C2/NC(=O)CS2)no1 6.7%
Cc1ccc(S(=O)(=O)NNC(=S)NC(C)(C)C)cc1 -0.7%
COC(=O)C1=C(NNc2ccccc2)CSC1 8.6%
O=[N+]([O-])c1cc(C(F)(F)F)ccc1OCCO 6.7%
C=CCn1c(SCC(=O)Nc2nnc(-c3cccs3)s2)nnc1-c1ccco1 8.8%
c1ccc(C2=NCCN=C2c2ccccc2)cc1 -1.9%
O=c1oc2c3ccccc3c3oc(=O)sc3c2s1 13.6%
CC(=O)OCc1ccc(COC(C)=O)c(OC(C)=O)c1OC(C)=O -15.9%
Cc1ccc2c(c1)C(=O)C(=O)S2 -13.9%
CS/C(=N/S(=O)(=O)c1c(C)noc1C)NNC(=O)Nc1ccc(Cl)cc1 1.3%
Cc1noc(C)c1C(=O)N1CCOCC1 0.6%
CSc1cccc(NC(=O)C(=O)NCCc2ccccn2)c1 17.5%
O=c1[nH]c2cc(Cl)c(Cl)cc2n1-c1ccncc1 -14.5%
O=C(Nc1ccccc1C(=O)NC1CCSC1)c1cccc(Cl)c1 (stereo not given) -15%
O=C(Cn1nnc2ccccc21)NCCSCc1ccco1 6.7%
Cc1cc(-c2noc(-c3cccs3)n2)no1 -20.2%
Cc1ccc(NC(C(=O)O)c2ccccc2)cc1 (stereo not given) -11.7%
O=C1NC(=O)c2cc([N+](=O)[O-])c(Sc3c(Cl)cccc3Cl)cc21 4.3%
S=C(NNC(=S)NC1CC2C=CC1C2)NC1CC2C=CC1C2 (stereo not given) -4.1%
COC(C)(OC)c1ccc(C#N)c(=S)[nH]1 -2.3%
O=S(=O)(CCSc1ccccc1NS(=O)(=O)c1cccs1)c1ccc(Cl)cc1 -16.4%
O=C(CSC1=NCCc2ccccc21)Nc1ccc(F)cc1F -6.1%
Cc1nc2sc(-c3ccccc3)cc2c(=O)o1 -0.4%
CCOC(=O)Cn1sc2nc(C)cc(C)c2c1=O -8.2%
N#C/C(=C\C=C\c1ccccc1)c1nc2ccccc2[nH]1 13.4%
O=c1cc(-c2ccccc2)cc(-c2ccccc2)o1 -11.3%
COc1c(/C(N)=N/O)cc(C)c2c1CCC2 -7.6%
COc1ccc(/C(C)=N/Nc2c([N+](=O)[O-])cc(C(F)(F)F)cc2[N+](=O)[O-])cc1CC#N -23.7%
CC(C)NC(=O)NNc1c(Cl)cncc1Cl 4.6%
O=C(c1ccccc1I)c1c[nH]c2ccccc12 2.4%
O=C(O)C1CCC1C(=O)Nc1nnc(C2CC2)s1 (stereo not given) 7.5%
O=C(c1ccc(F)cc1)C1CCN(Cc2cn[nH]c2-c2ccccc2)CC1 -2.9%
CSc1sc(C(N)=O)cc1C#N 6.9%
O=c1oc2ccc(Cl)cc2cc1-c1ccc([N+](=O)[O-])cc1 -18.5%
COc1ccc(COCC(O)CN2CCN(c3ccc(C(F)(F)F)cn3)CC2)cc1 (stereo not given) -10.5%
CCSC(=O)NCc1ccccc1 -12.7%
N#Cc1ccc(Oc2ccc(Cl)cc2)c([N+](=O)[O-])c1 5.4%

inhibition, active:
COc1cccc(C(=O)c2sc3nsc(SCc4ccc(F)cc4)c3c2N)c1 81.9%
